Laboratory results as given in PubChem BioAssay (NCATS).
Results filed as inconclusive are left out. Where a call stands in place of a potency, no number is given. Values without a mark were called inactive. The source made the active and inactive calls. Calls follow the shape of the dose curve; as a rule, active = well fitted curve in the direction sought with a large enough effect; inconclusive = small, poorly fitted or top-dose-only effect, or another doubt; inactive = no such curve, though single readings can be large; an effect the other way counts as inactive or inconclusive.

Columns and labels:
[1] = target: Rap guanine nucleotide exchange factor 3 (Homo sapiens) (UniProt O95398); test: Confirmatory qHTS for antagonist of cAMP-regulated guanine nucleotide exchange factor 3 (EPAC1) (AID 1645880); settings: EPAC1 Rap1B-BODIPY-GDP exchange, fluorescence; activity, negative = inhibition: at 115 µM (top of the series); also: nearly all actives have a fitted effect of over 55% in size; also: potency is read from the fitted curve at half-maximal effect
Chain of Rap guanine nucleotide exchange factor 3 (Homo sapiens) (O95398 whole entry, looked up): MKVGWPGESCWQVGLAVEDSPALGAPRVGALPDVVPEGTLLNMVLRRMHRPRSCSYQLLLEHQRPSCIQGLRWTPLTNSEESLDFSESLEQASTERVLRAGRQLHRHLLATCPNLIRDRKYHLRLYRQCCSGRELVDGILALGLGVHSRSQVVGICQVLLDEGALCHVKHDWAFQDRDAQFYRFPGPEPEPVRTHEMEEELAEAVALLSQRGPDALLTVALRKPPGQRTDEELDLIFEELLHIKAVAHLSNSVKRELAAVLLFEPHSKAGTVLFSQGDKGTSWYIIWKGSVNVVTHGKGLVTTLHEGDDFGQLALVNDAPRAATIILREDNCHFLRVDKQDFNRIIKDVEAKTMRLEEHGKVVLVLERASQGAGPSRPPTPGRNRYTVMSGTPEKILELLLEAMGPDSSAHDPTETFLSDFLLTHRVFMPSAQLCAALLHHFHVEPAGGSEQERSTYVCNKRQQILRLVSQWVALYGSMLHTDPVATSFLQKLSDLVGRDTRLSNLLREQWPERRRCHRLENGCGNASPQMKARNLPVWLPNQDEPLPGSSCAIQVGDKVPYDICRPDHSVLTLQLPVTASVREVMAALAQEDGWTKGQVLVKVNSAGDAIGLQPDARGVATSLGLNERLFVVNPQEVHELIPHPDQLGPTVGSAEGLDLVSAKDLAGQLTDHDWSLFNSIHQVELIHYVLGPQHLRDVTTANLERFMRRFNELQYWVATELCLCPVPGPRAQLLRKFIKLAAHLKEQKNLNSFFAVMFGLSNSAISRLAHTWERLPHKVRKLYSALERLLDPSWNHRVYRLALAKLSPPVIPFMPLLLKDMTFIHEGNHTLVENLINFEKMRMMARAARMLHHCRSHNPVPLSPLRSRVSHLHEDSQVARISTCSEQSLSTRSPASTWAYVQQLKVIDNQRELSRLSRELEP
Outline: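 Nucleotide exchange uses 100 nM EPAC1, 250 nM RAP1B-BODIPY-GDP and 50 uM GDP, with compounds in a concentration-titration series. After 5 min at room temperature, fluorescence (480 nm ex/540 nm em) is read every 5 min for 30 min. Data are normalized to control ATA and DMSO.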

[2] = target: Rap guanine nucleotide exchange factor 3 (Homo sapiens) (UniProt O95398); test: Confirmatory qHTS for agonist of cAMP-regulated guanine nucleotide exchange factor 3 (EPAC1) (AID 1645881);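 also: EPAC1 catalysed release of BODIPY-GDP from Rap1B seen as fluorescence loss; nearly all actives have a fitted effect of over 75% in size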
[3] = target: Rap guanine nucleotide exchange factor 3 (Homo sapiens) (UniProt O95398); test: Counterscreen qHTS for antagonist of cAMP-regulated guanine nucleotide exchange factor 3 (EPAC1) (AID 1645888);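 also: fluorescence loss as bound BODIPY-GDP is released from Rap1B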
Outline: (§1)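 Rap1B-BODIPY-GDP 250 nM + GDP 50 uM; cpds 7-pt, final 9.74 nM–152 uM (activator mode) or from 7.32 nM upwards (inhibitor mode); RT; FI 480/540 nm at 5 and 30 min, then ± cAMP, reread.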

[4] = target: Rap guanine nucleotide exchange factor 3 (Homo sapiens) (UniProt O95398); test: Counterscreen qHTS for agonist of cAMP-regulated guanine nucleotide exchange factor 3 (EPAC1) (AID 1645889); also: nearly all actives have a fitted effect of over 40% in size
Outline: as §1

| SMILES | Potency [1] | Potency [2] | activity change, negative = inhibition [3] | activation [4] | Potency [3] | Potency [4] |
| --- | --- | --- | --- | --- | --- | --- |
| CCc1ccc([C@@H]2CC=C(C(=O)O)[C@H](c3ccc(Cl)cc3)N2S(=O)(=O)c2ccc(C)cc2)cc1 | 50.1 µM (active) | inactive | -9.33% [at 30.8 µM] | 4.76% [at 30.8 µM] |  |  |
| COc1ccc(Cl)cc1NC(=O)CN1c2ccccc2CC1C (stereo not given) | inactive | inactive |  |  | inactive |  |
| COC(=O)c1ccccc1C(=O)c1c(C)cc(C)cc1C | inactive | inactive | 4.03% [at 30.8 µM] | 0.931% [at 30.8 µM] |  |  |
| COC(=O)c1cn(C(=O)c2ccc(C)cc2C)c2ccccc12 | inactive | inactive |  |  | inactive | inactive |
| c1ccc(CNc2c(-c3cccc(SC4CCCCC4)c3)nc3ccccn23)cc1 | inactive | inactive | 4.85% [at 30.8 µM] | 4.1% [at 30.8 µM] |  |  |
| COc1ccc(S(=O)(=O)Nc2ncccc2C)c2ccccc12 | inactive | inactive |  |  | inactive | inactive |
| Cc1ccc2cccc(Oc3nnnn3-c3ccccc3)c2n1 | inactive | inactive |  |  | inactive | inactive |
| Cc1cc(C)c(C(=O)c2ccccc2)c(C)c1 | inactive | inactive |  |  |  | inactive |
